Source: PubChem BioAssay (Tox21)
Values without a mark were called inactive. Records with an inconclusive call do not appear. Where a call stands in place of a potency, no number is given. Calls of active or inactive are those of the source. Unless noted, the call rests on the fitted dose curve; in most records, active means well fitted curve in the direction sought with a large enough effect in the repeat runs; inconclusive means weak or mixed curves; inactive means no such curve, though single readings can be large; an effect the other way counts as inactive or inconclusive.

Columns and labels:
[1] = target: Progesterone receptor (Homo sapiens) (UniProt P06401); experiment: qHTS assay to identify small molecule agonists of the progesterone receptor (PR) signaling pathway (AID 1346784; calls by dose curve; further: nearly all actives have a fitted effect of over 30% in size)
Sequence of Progesterone receptor (Homo sapiens) (P06401 whole entry, looked up): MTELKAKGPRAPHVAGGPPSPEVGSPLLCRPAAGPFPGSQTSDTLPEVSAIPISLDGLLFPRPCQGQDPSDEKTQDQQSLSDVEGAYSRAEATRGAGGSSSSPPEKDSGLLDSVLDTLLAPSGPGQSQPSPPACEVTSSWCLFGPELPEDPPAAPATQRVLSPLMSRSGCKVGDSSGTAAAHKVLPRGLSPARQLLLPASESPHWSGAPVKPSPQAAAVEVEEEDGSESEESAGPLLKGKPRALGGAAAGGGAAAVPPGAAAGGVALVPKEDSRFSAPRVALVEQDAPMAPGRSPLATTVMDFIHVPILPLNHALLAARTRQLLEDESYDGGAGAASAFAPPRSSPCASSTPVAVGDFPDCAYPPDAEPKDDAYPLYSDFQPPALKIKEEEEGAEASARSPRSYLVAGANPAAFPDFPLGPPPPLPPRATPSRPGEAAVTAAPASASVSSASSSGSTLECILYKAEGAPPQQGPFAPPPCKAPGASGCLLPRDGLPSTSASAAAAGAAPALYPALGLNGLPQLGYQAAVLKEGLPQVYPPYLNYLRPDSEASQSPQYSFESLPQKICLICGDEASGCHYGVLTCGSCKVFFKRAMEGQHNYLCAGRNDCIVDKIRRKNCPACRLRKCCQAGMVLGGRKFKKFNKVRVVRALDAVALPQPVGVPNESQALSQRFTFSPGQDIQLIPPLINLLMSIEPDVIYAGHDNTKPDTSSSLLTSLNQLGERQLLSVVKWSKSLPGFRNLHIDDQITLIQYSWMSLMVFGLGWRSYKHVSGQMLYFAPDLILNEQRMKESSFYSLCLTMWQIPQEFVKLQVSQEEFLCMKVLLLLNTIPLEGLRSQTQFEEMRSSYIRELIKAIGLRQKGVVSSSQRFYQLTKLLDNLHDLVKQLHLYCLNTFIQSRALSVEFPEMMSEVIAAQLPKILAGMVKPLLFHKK
Summary of the method: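 Seed PR-UAS-bla HEK 293T cells (2% charcoal-stripped FBS), incubate 6 hr at 37C; add compounds in DMSO, 16 hr at 37C; add LiveBLAzer B/G substrate, 2 hr RT; read fluorescence intensity.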

[2] = qHTS assay to identify small molecule antagonists of the TGF-beta/Smad signaling pathway - cell viability counter screen (AID 1346824); further: nearly all actives have a fitted effect of over 50% in size
Summary of the method: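 SBE-bla HEK 293T cells were plated overnight at 37 C, then given compounds in DMSO plus TGF-beta1 (added as 0.25 ng/mL solution) for 5 hr. After the bla read, CellTiter-Glo was added to the same wells and luminescence read after 30 min at room temperature.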

[3] = qHTS assay to identify small molecule agonists of the TGF-beta/Smad signaling pathway - cell viability counter screen (AID 1346829); further: top concentration of the series differs between compounds; nearly all actives have a fitted effect of over 45% in size
Summary of the method: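 Here the cytotoxicity of library compounds is measured in SBE-bla HEK 293T cells treated for 5 hr, using CellTiter-Glo added to wells already read for the beta-lactamase reporter.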

[4] = qHTS assay to identify small molecule agonists of the TGF-beta/Smad signaling pathway (AID 1346859; active means well fitted activation curve with a large enough effect in the signal ratio in the repeat runs, not every such curve was filed as active; the % refers to the signal ratio; further: series mostly up to about 77 µM)
Summary of the method: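 Beta-lactamase reporter activity downstream of Smad binding elements was measured in stably transfected HEK 293T cells; compounds were incubated for 5 hr, substrate for 2 hr at room temperature.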

[5] = target: Thyrotropin-releasing hormone receptor (Homo sapiens) (UniProt P34981); experiment: qHTS assay to identify small molecule antagonists of the thyrotropin-releasing hormone receptor (TRHR) signaling pathway (AID 1346877; active means well fitted inhibition curve with a large enough effect in the repeat runs, not every such curve was filed as active; further: series mostly up to about 51 µM)
Sequence of Thyrotropin-releasing hormone receptor (Homo sapiens) (P34981 whole entry, looked up): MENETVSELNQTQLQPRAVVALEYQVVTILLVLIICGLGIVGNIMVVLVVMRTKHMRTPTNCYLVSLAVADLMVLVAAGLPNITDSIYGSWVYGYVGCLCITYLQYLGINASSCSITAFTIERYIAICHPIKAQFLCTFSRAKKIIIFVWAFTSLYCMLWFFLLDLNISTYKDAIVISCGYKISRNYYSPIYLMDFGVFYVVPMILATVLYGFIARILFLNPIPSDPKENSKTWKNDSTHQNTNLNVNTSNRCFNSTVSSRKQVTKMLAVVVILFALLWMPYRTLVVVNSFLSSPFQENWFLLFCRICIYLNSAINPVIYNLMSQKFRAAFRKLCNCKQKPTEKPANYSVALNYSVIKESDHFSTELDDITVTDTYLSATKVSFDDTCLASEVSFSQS
Summary of the method: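 HEK293/TRHR cells, 18 h, 37 °C; Ca2+ dye 2 h; cpd 5 min RT; TRH 1 nM final; fluorescence read 3 min, 1 s intervals; 15 concs, triplicate.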

[6] = qHTS assay to identify small molecule agonists of the estrogen receptor alpha (ER-alpha) signaling pathway in the presence of an antagonist - cell viability counter screen (AID 1259386);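 further: cells exposed to compounds for 22 h at 37 °C before the viability read; nearly all actives have a fitted effect of over 30% in size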; further: potency means the concentration at half of the fitted maximal effect; on activity change, negative = cytotoxicity: series mostly up to about 92 µM
Summary of the method: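 Read-out: CellTiter-Fluor fluorescence after 1hr reagent incubation, measured in the same wells as the luciferase readout. VM7Luc4E2 cells were exposed to 15 compound concentrations with 10.0nM ICI-182,780 for 22hr at 37C.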

[7] = qHTS assay to identify small molecule agonists of the progesterone receptor (PR) signaling pathway - cell viability counter screen (AID 1346799; calls by dose curve; further: nearly all actives have a fitted effect of over 45% in size)
Summary of the method: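 Using the same plates as the PR reporter screen, HEK293T PR-UAS-bla cells received compounds for 16 hr at 37C and were then lysed with CellTiter-Glo; luminescence was read 30 min later at room temperature.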

[8] = target: Progesterone receptor (Homo sapiens) (UniProt P06401); experiment: qHTS assay to identify small molecule antagonists of the progesterone receptor (PR) signaling pathway (AID 1346795; active means well fitted inhibition curve with a large enough effect in the signal ratio in the repeat runs, not every such curve was filed as active; the % refers to the signal ratio; further: potency means the concentration at half of the fitted maximal effect)
Summary of the method: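 Screening used a GripTite HEK293T line with PR-responsive UAS-beta-lactamase. Cells were challenged with compound in the presence of 1 nM R5020 final for 16 hr at 37C; B/G FRET substrate, 2 hr room temperature, fluorescence.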

[9] = qHTS assay to identify small molecule antagonists of the progesterone receptor (PR) signaling pathway - cell viability counter screen (AID 1346798); further: series mostly up to about 92 µM; nearly all actives have a fitted effect of over 50% in size
Summary of the method: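 Measures cytotoxicity in parallel with the PR antagonist reporter read: HEK293T PR-UAS-bla cells get compound and R5020 for 16 hr, and remaining viable cells are quantified by CellTiter-Glo luminescence.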

Which Potency [1] does the source give for `CC(C)OCC1CO1` (stereo unspecified) here?
Its Potency is “inactive”.

What about the outcome [2] of the same compound?
Its outcome is “inactive”.

And the outcome [3]?
The outcome was “inactive”.

What about the outcome [4] of the same compound?
Its outcome is “inactive”.

What about the outcome [5] of the same compound?
The outcome was “inactive”.

Which results are given for `C(=C\c1ccccc1)/CN1CCN(C(c2ccccc2)c2ccccc2)CC1`?
Potency [6]: inactive; outcome [2]: inactive; outcome [3]: inactive; outcome [4]: inactive; outcome [5]: inactive

Which Potency [6] does the source give for `CSc1ccc(Oc2ccc(S(N)(=O)=O)cc2CN(C)C)cc1C` here?
The Potency was “inactive”.

What about the Potency [1] of the same compound?
Its Potency is “inactive”.

What about the Potency [7] of the same compound?
The Potency was “inactive”.

What about the outcome [2] of the same compound?
The outcome was “inactive”.

And the outcome [3]?
The outcome was “inactive”.

What about the outcome [4] of the same compound?
The outcome was “inactive”.

What about the outcome [5] of the same compound?
Its outcome is “inactive”.

With `CO[C@H]1C=CO[C@@]2(C)Oc3c(C)c(O)c4c(O)c(c5c(c4c3C2=O)=NC2(CCN(CC(C)C)CC2)N=5)NC(=O)/C(C)=C\C=C/[C@H](C)[C@H](O)[C@@H](C)[C@@H](O)[C@@H](C)[C@H](OC(C)=O)[C@@H]1C` as the compound, how does the Potency [6] read?
The Potency was 26.7 µM (active).

What about the Potency [8] of the same compound?
Its Potency is “inactive”.

And the outcome [2]?
The outcome was “inactive”.

And the outcome [3]?
The outcome was “inactive”.

And the outcome [5]?
The outcome was “inactive”.

Which results are given for `Cc1nc2ccccn2c(=O)c1CCN1CCC(C(=O)c2ccc(F)cc2)CC1`?
Potency [1]: inactive; Potency [8]: inactive; Potency [9]: inactive; Potency [7]: inactive; outcome [2]: inactive; outcome [3]: inactive; outcome [4]: inactive; outcome [5]: inactive

What does the source list for `Cc1cc(C(=C2C=CC(=Nc3ccc(S(=O)(=O)O)cc3S(=O)(=O)O)C=C2)c2ccc(Nc3ccc(S(=O)(=O)O)cc3)cc2)ccc1N`?
Potency [1]: inactive; Potency [8]: inactive; Potency [9]: inactive; Potency [7]: inactive; outcome [2]: inactive; outcome [3]: inactive; outcome [4]: inactive; outcome [5]: inactive

What does the source list for `CCC(=O)OC/C=C/c1ccccc1`?
Potency [1]: inactive; Potency [8]: inactive; Potency [9]: inactive; Potency [7]: inactive; outcome [2]: inactive; outcome [3]: inactive; outcome [4]: inactive

With `Cc1oc(C)c(C(=O)Nc2ccccc2)c1C` as the compound, how does the Potency [6] read?
Its Potency is “inactive”.

And the Potency [1]?
Its Potency is “inactive”.

What about the Potency [9] of the same compound?
Its Potency is “inactive”.

And the Potency [7]?
Its Potency is “inactive”.

And the outcome [4]?
Its outcome is “inactive”.

And the outcome [5]?
The outcome was “inactive”.

Which Potency [1] does the source give for `Cc1ccc(Nc2nccc(N(C)c3ccc4c(C)n(C)nc4c3)n2)cc1S(N)(=O)=O` here?
The Potency was “inactive”.

What about the outcome [2] of the same compound?
The outcome was “inactive”.

And the outcome [3]?
Its outcome is “inactive”.

And the outcome [4]?
The outcome was “inactive”.

And the outcome [5]?
Its outcome is “inactive”.

For `Nc1ccc(C(=O)OCCCOC(=O)c2ccc(N)cc2)cc1`, which Potency [6] is on record?
The Potency was “inactive”.

And the Potency [1]?
Its Potency is “inactive”.

What about the outcome [2] of the same compound?
Its outcome is “inactive”.

What about the outcome [3] of the same compound?
Its outcome is “inactive”.

What about the outcome [4] of the same compound?
Its outcome is “inactive”.

What about the outcome [5] of the same compound?
Its outcome is “inactive”.

What does the source list for `CCCCCCCC/C=C\CCCCCCCC(=O)OC(CO)CO`?
Potency [1]: inactive; Potency [8]: inactive; Potency [9]: inactive; Potency [7]: inactive; outcome [2]: inactive; outcome [3]: inactive; outcome [4]: inactive; outcome [5]: inactive

What does the source list for `Fc1ccccc1[C@@H](F)COC1CCC(Nc2ncnc3[nH]ncc23)CC1` (stereo partly specified)?
Potency [8]: 27.3 µM (active); outcome [2]: inactive; outcome [3]: inactive; outcome [5]: inactive

Which Potency [6] does the source give for `Cc1cc2nc3ccc(=[N+](C)C)cc-3sc2cc1N` here?
Its Potency is 29.8 µM (active).

What about the Potency [7] of the same compound?
Its Potency is “inactive”.

And the outcome [2]?
The outcome was “inactive”.

And the outcome [3]?
Its outcome is “inactive”.

And the outcome [4]?
Its outcome is “inactive”.

Which results are given for `CCOC(=O)[C@@H](C)Oc1ccc(Oc2nc3ccc(Cl)cc3o2)cc1`?
Potency [6]: inactive; Potency [1]: inactive; Potency [9]: inactive; outcome [2]: inactive; outcome [3]: inactive; outcome [4]: inactive; outcome [5]: inactive

Which Potency [6] does the source give for `O=C(C(=O)c1ccccc1)c1ccccc1` here?
Its Potency is “inactive”.

And the Potency [8]?
Its Potency is “inactive”.

And the Potency [9]?
The Potency was “inactive”.

What about the Potency [7] of the same compound?
Its Potency is “inactive”.

And the outcome [2]?
Its outcome is “inactive”.

What about the outcome [3] of the same compound?
The outcome was “inactive”.

And the outcome [4]?
Its outcome is “inactive”.

And the outcome [5]?
Its outcome is “inactive”.

With `O=[N+]([O-])c1cccc(S(=O)(=O)NCCNS(=O)(=O)c2cccc([N+](=O)[O-])c2)c1` as the compound, how does the Potency [1] read?
Its Potency is “inactive”.

And the Potency [8]?
The Potency was “inactive”.

What about the Potency [9] of the same compound?
Its Potency is “inactive”.

What about the Potency [7] of the same compound?
The Potency was “inactive”.

And the outcome [2]?
The outcome was “inactive”.

What about the outcome [3] of the same compound?
Its outcome is “inactive”.

What about the outcome [4] of the same compound?
The outcome was “inactive”.

What about the outcome [5] of the same compound?
Its outcome is “inactive”.

With `NC(=O)Cn1c(=O)cc(CCN2CCN(c3nccc4sccc34)CC2)c2ccc(F)cc21` as the compound, how does the Potency [1] read?
The Potency was “inactive”.

What about the Potency [8] of the same compound?
Its Potency is “inactive”.

What about the outcome [2] of the same compound?
Its outcome is “inactive”.

And the outcome [3]?
Its outcome is “inactive”.

What about the outcome [5] of the same compound?
Its outcome is “inactive”.

With `O=C(c1ccc(O)cc1)c1ccc(Cl)cc1` as the compound, how does the Potency [9] read?
Its Potency is “inactive”.

And the outcome [2]?
Its outcome is “inactive”.

What about the outcome [3] of the same compound?
Its outcome is “inactive”.

What about the outcome [5] of the same compound?
Its outcome is “inactive”.

With `[O]=[Bi]` as the compound, how does the activity change, negative = cytotoxicity [6] read?
The activity change, negative = cytotoxicity was -3.93% [at 8.39 µM].

What about the activation [1] of the same compound?
The activation was 4.47% [at 8.39 µM].

What about the activity change, negative = cytotoxicity [7] of the same compound?
The activity change, negative = cytotoxicity was 0% [at 8.39 µM].

And the viability change, negative = cytotoxic [2]?
Its viability change, negative = cytotoxic is -10.5% [at 6.97 µM].

What about the activity change, negative = cytotoxicity [3] of the same compound?
Its activity change, negative = cytotoxicity is -9.02% [at 6.97 µM].

And the activation [4]?
Its activation is 2.8% [at 6.97 µM].

And the activity, negative = inhibition [5]?
Its activity, negative = inhibition is 3.48% [at 4.65 µM].

What does the source list for `COc1ccc(C(=O)c2cccc(O)c2)c(OC)c1`?
Potency [6]: inactive; Potency [1]: inactive; outcome [2]: inactive; outcome [3]: inactive; outcome [4]: inactive; outcome [5]: inactive

Which Potency [6] does the source give for `CCC(C)=O` here?
Its Potency is “inactive”.

What about the Potency [9] of the same compound?
Its Potency is “inactive”.

And the Potency [7]?
The Potency was “inactive”.

What about the outcome [2] of the same compound?
Its outcome is “inactive”.

What about the outcome [3] of the same compound?
Its outcome is “inactive”.

What about the outcome [4] of the same compound?
Its outcome is “inactive”.

And the outcome [5]?
The outcome was “inactive”.

What does the source list for `N#C/C(=C1/SC[C@@H](c2ccc(Cl)cc2Cl)S1)n1ccnc1`?
Potency [6]: inactive; Potency [1]: inactive; outcome [2]: inactive; outcome [3]: inactive; outcome [5]: inactive
